NLRP3 yeast inh = inhibitors of NALP3 inflammasome in yeast. Yeast reconstituted NLRP3/ASC/caspase-1, beta-gal luminescence, 24 h. actives 0.39% (n = 330,000). inhibition, % at 10 µM. AID 2825;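 active = inhibition of 50% or more; inactive = inhibition below 50%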;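 also: plate controls were induced DMSO wells for no effect and uninduced yeast grown without galactose for full effect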
tim10-1 inh = tim10-1 yeast growth inhibition; S. cerevisiae tim10-1 ts strain growth, BacTiter-Glo, 24 h; inhibition, % at 20 µM; actives 2.2% (n = 330,000); AID 463190;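 active = inhibition of at least 40%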;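 also: mutant grown at 25 °C; 0% = DMSO wells with yeast and 100% = wells holding no yeast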
tim23-1 inh = growth inhibitors of tim23-1 mutant yeast; S. cerevisiae tim23-1 growth, BacTiter-Glo luminescence, 24 h; inhibition, % at 20 µM; actives 1.3% (n = 330,000); AID 463212;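 active = growth inhibition of the mutant yeast at or above 50%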;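 also: temperature-sensitive mutant grown at 25 °C; plate controls were DMSO-treated mutant yeast for no effect and medium wells lacking yeast for full effect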
TIM10 inh = growth inhibitors of TIM10 yeast strain | S. cerevisiae TIM10 strain growth, BacTiter-Glo luminescence, 24 h | inhibition, % at 10 µM | actives 1.4% (n = 330,000);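 active = inhibition of 40% or more at the single tested concentration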;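 also: wild-type TIM10 isogenic control strain grown at permissive 25 °C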
NALP1 yeast inh = inhibitors of NALP1 inflammasome in yeast | S. cerevisiae NALP1/ASC/caspase-1 growth, X-gal OD620, 72 h | AID 2071 | actives 0.61% (n = 280,000) | inhibition, % at 10 µM; in the data active = inhibition mostly above about 24%, no sharp cut-off; inactive = mostly below about 32%
NALP3 yeast conf = NALP3 inhibition confirmation in yeast | shares compounds with NLRP3 yeast inh | yeast expressing human NALP3, luminescence | inhibition, % at 10 µM | actives 81% (n = 1,300); in the data active = inhibition above about 48%
Casp1 ASC ctr = caspase-1-ASC yeast counter-screen hit; yeast expressing Caspase-1-ASC, luminescence counter screen; AID 488784; inhibition, % at 10 µM; actives 66% (n = 1,000); shares compounds with NLRP3 yeast inh
NALP3 retest = yeast NALP3 inhibition, confirmed on retest. shares compounds with NLRP3 yeast inh. yeast expressing human NALP3, luminescence read-out. inhibition, % at 10 µM. actives 53% (n = 1,000). AID 488794
tim10-1 conf = confirmation of tim10-1 mutant yeast growth inhibitors; shares compounds with tim10-1 inh; S. cerevisiae tim10-1 ts strain growth, BacTiter-Glo, 24 h; inhibition, % at 20 µM; actives 56% (n = 7,400); AID 463213;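 active = inhibition of yeast growth at or above a set limit in either of two repeat tests at 20 µM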;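 also: tim10-1 mutant grown at permissive 25 °C to find synthetic lethal compounds; 0% = DMSO yeast wells and 100% = medium wells without yeast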
TIM10 conf = TIM10 yeast growth inhibition, confirmed | S. cerevisiae tim10 strain growth, BacTiter-Glo luminescence, 24 h | actives 63% (n = 4,600) | inhibition, % at 10 µM | shares compounds with TIM10 inh;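 active = inhibition of yeast growth at or above a set limit in either of two replicates at 10 µM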;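 also: this counterscreen used the strain with wild-type TIM10; 0% = yeast with DMSO and 100% = medium wells lacking yeast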
* marks the source's active call; other numbers are inactive results; . = not tested or not shown. Most compounds without a hit are left out; they make up all but 4% or so of the library. Rule as the data show it, unless noted: active = inhibition above about 50%; inactive = the rest.

SMILES	NLRP3 yeast inh	tim10-1 inh	tim23-1 inh	TIM10 inh	NALP1 yeast inh	NALP3 yeast conf	Casp1 ASC ctr	NALP3 retest	TIM10 conf	others
CCn1c(=O)c(C(=O)NCCc2ccccc2)c(O)c2ccccc21	25.4	-6.7	-4.1	10.6	-3.2	.	.	.	.
COc1ccccc1Nc1nc(N)nc(CSC(=S)N2CCN(c3ccccc3)CC2)n1	11.0	1.1	-6.6	9.8	5.7	.	.	.	.
COc1ccc(-n2cc(-c3ccccc3)c3c(=O)[nH]cnc32)cc1	-104.5	34.3	45.8	50.8*	15.3	-16.6	.	.	45.5*
Cn1c(/C=C/c2ccc([N+](=O)[O-])o2)nc2ccccc2c1=O	13.8	77.0*	-2.9	76.8*	-55.2	.	.	.	-19.8	tim10-1 conf=58.2*
COc1ccc(-c2nc3ccccc3s2)cc1O	73.4*	25.8	0.1	47.4*	-2.8	46.4*	73.0*	64.2*	-24.0
CC(=O)Nc1ccc(O)c(-c2nc3ccccc3s2)c1	55.7*	2.6	28.2	46.2*	14.3	67.4*	.	.	-2.1
Cc1ccc(S(=O)(=O)N2CCN(C(=O)COC(=O)CSc3ccccc3)CC2)c(C)c1	10.6	16.9	26.0	9.6	.	.	.	.	.
Cc1ccc(C2CC2/C(=N/O)c2ccc(F)cc2)cc1 (centres undefined)	30.8	8.5	16.7	-2.5	19.0	.	.	.	.
COc1ccc(NC(C)=O)cc1CNC(=O)CN1CCOCC1	3.1	4.1	12.1	-5.2	10.5	.	.	.	.
N/C(=N\OC(=O)Oc1ccccc1)c1ccc([N+](=O)[O-])cc1	5.4	13.8	13.7	-15.9	21.8	.	.	.	.
CCN1/C(=C/c2ccc3cc(C)ccc3[n+]2CC)Sc2ccccc21	55.6*	65.3*	35.0	65.6*	123.3*	67.8*	99.6*	98.8*	75.2*	tim10-1 conf=44.5*
CC1CCc2c(C(=O)Nc3nccs3)csc2C1 (centres undefined)	58.1*	34.2	42.7	43.5*	29.8	69.2*	76.8*	46.0	43.4*
N=c1c2c(ncn1Cc1ccco1)Oc1cc(O)ccc1C2c1ccccc1 (centres undefined)	-7.5	9.5	6.6	-4.8	8.7	.	.	.	.
Cc1ccnc(NS(=O)(=O)c2ccc(NC(=O)CC(C)c3ccccc3)cc2)n1 (centres undefined)	2.0	-18.1	-0.7	5.9	12.5	.	.	.	.
Cc1nc(N)c(CC(Br)CBr)c(Cl)n1 (centres undefined)	0.6	10.0	-9.0	2.6	-45.1	.	.	.	.
Cc1noc(/C=C/c2cccnc2)c1[N+](=O)[O-]	80.1*	54.7*	43.7	56.5*	28.5	87.3*	84.6*	54.2*	74.9*	tim10-1 conf=57.2*
Cc1ccc(NC(=S)NNC(=O)C2CC2c2ccc(C)cc2)cc1 (centres undefined)	2.5	41.4*	17.3	40.4*	-16.8	.	.	.	17.2	tim10-1 conf=27.0
O=C(c1csc2c1CCCC2)N1CCN(c2cccc(C(F)(F)F)c2)CC1	-109.5	56.0*	33.4	30.1	-6.9	5.1	.	.	.	tim10-1 conf=33.0*
CCCOc1ncnc2c1[nH]c1ccccc12	73.8*	1.8	33.5	48.1*	-2.4	87.5*	81.2*	75.6*	31.3*
CCCCNC(=O)c1nn2c(C(F)(F)F)cc(-c3ccc(OC)cc3)nc2c1Br	3.5	-2.9	-8.5	0.3	17.4	.	.	.	.
Cc1cc(Cl)ccc1OCCCC(=O)N1CCCCC1	13.6	23.7	33.8	19.7	-24.5	.	.	.	.
CN1CCN(Cn2cc(/C=C/C(=O)c3ccccc3)c3ccccc32)CC1	67.0*	61.6*	-61.4	66.7*	0.4	73.8*	.	.	65.2*	tim10-1 conf=0.2
COCCN(C(=O)CSc1nc2ccccc2c(=O)n1CC(C)C)c1c(N)n(Cc2ccccc2)c(=O)[nH]c1=O	10.7	19.3	12.7	17.2	-6.0	.	.	.	.
CC(C)(C)C1CCc2[nH]c3ccccc3c(=O)c2C1 (centres undefined)	71.7*	29.3	45.7	44.3*	-3.2	94.3*	71.5*	77.0*	33.2*
O=C(NNC(=O)c1cc([N+](=O)[O-])ccc1Cl)c1cccs1	27.9	4.8	11.6	-4.3	32.0	.	.	.	.
SMILES	NLRP3 yeast inh	tim10-1 inh	tim23-1 inh	TIM10 inh	NALP1 yeast inh	NALP3 yeast conf	Casp1 ASC ctr	NALP3 retest	TIM10 conf	others
CCOC(=O)NN=C1c2ccccc2-c2ccccc21	-1.3	18.6	34.7	10.8	5.5	.	.	.	.
COc1ccccc1C(=O)NC(=O)CSc1nc(C)cs1	2.7	13.2	4.5	1.1	.	.	.	.	.
Oc1c(Br)cc(/C=N/Nc2ccc(Cl)nn2)cc1Br	25.1	12.8	32.5	-24.5	5.6	.	.	.	.
C=Cc1ncc(OC)c2c1[nH]c1ccccc12	60.1*	43.7*	31.2	22.0	.	73.8*	80.8*	63.6*	.	tim10-1 conf=37.5*
N/C(=N\OC(=O)Cc1ccccc1)c1ccc([N+](=O)[O-])cc1	-3.5	38.6	30.4	19.8	32.4	.	.	.	.
COc1cc(C=O)c(Br)cc1OCC(=O)NCCc1ccccc1	-112.1	33.8	24.8	16.1	-11.6	-19.2	.	.	.
COc1ccccc1N=c1oc2cc(O)ccc2cc1C(N)=O	21.9	47.4*	44.9	40.4*	5.5	.	.	.	33.5*	tim10-1 conf=47.5*
CC(C)n1c(-c2ccco2)csc1=Nc1cccnc1	52.8*	48.8*	34.5	17.8	8.7	11.0	.	.	.	tim10-1 conf=31.9*
Nn1c(SCc2ccc(Br)cc2)nnc1-c1ccccn1	64.6*	16.2	40.7	45.7*	1.0	67.2*	53.9*	56.1*	59.8*
CCC(C(=O)NCCCN1CC(C)CC(C)C1)n1nc(C)c2sc3ccccc3c2c1=O (centres undefined)	11.0	21.6	8.0	4.5	-0.4	.	.	.	.
COc1cccc2cc(-c3nc4ccccc4[nH]3)c(=O)oc12	57.0*	-31.4	13.7	54.1*	11.0	53.9*	28.8	25.6	36.0*
Cc1ccc(NC(=O)C2=C(C(=O)O)CCCC2)cc1Br	5.4	-16.5	-4.9	-9.2	2.7	.	.	.	.
O=C(Nc1ccc([N+](=O)[O-])cc1)C1CC1(c1ccccc1)c1ccccc1 (centres undefined)	6.2	0.8	0.2	-4.4	19.4	.	.	.	.
CS(=O)(=O)c1sc(C#N)c2c1C(=O)CC(c1ccccc1)C2 (centres undefined)	51.0*	21.4	-12.5	42.4*	-12.2	38.8	.	.	42.3*
COC(=O)COc1ccc(-c2ccc(F)cc2)cc1C=O	55.7*	61.9*	39.2	74.2*	21.2	55.3*	57.6*	27.6	80.2*	tim10-1 conf=65.3*
O=C(NC(=S)Nc1ccccc1N1CCCCC1)c1ccccc1	9.0	47.9*	49.0	59.9*	10.1	.	.	.	47.0*	tim10-1 conf=44.5*
O=C(CCl)Oc1ccc2occ(C(=O)c3cccs3)c2c1	72.8*	16.9	-20.4	60.6*	-3.0	85.5*	.	.	40.6*
